# Source: PubChem
# Only some compounds are listed: those with a hit (about 3.6% of all), similar ones and a draw of the others.
# HSP90 refold inh = blocks HSP90-mediated luciferase refolding in reticulocyte lysate | Rabbit reticulocyte lysate, luciferase refolding luminescence, 3 h | inhibition, % at 5.6 µM | actives 0.91% (n = 290,000) | AID 1789;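 active = inhibition above the screen-wide mean plus 3 SD, computed separately per campaign, cut at about 16% in these data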;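 note: 0% = DMSO wells and 100% = 60 µM geldanamycin wells; inhibitors lower the luminescence because luciferase stays unfolded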
# LGR2 inh = blocks bursicon-induced cAMP signaling via Drosophila LGR2 | inhibition, % at 9.99 µM | AID 720647 | actives 0.35% (n = 380,000) | HEK293 LGR2, CRE-luciferase, bursicon-stimulated, 4 h;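 active = drop in luminescence signal, shown as inhibition above about 50% in the replicate tests, limit read from the data, passing the limit was not always enough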;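 note: agonist challenge used bursicon conditioned medium at about half maximal strength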
# KKLEB tox = reduces viability of KKLEB cystic fibrosis airway cells | KKLEB CF airway cells viability, ATPlite luminescence, overnight; hits give low values; cells stimulated with P. aeruginosa culture filtrate | activity change (cytotoxicity), % at 5 µM | actives 0.36% (n = 360,000);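 active = corrected activity change at or below -50% at 5 µM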
# Mdm2-MdmX inh = human Mdm2/MdmX binding inhibition; AID 485346; SaOS-2 split-luciferase Mdm2/MdmX complementation, luminescence; O15151+Q00987; inhibition, % at 8 µM; actives 3% (n = 330,000);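 active = inhibition of at least 50% at 8 µM in the primary screen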
# Target sequence (O15151 whole entry, looked up): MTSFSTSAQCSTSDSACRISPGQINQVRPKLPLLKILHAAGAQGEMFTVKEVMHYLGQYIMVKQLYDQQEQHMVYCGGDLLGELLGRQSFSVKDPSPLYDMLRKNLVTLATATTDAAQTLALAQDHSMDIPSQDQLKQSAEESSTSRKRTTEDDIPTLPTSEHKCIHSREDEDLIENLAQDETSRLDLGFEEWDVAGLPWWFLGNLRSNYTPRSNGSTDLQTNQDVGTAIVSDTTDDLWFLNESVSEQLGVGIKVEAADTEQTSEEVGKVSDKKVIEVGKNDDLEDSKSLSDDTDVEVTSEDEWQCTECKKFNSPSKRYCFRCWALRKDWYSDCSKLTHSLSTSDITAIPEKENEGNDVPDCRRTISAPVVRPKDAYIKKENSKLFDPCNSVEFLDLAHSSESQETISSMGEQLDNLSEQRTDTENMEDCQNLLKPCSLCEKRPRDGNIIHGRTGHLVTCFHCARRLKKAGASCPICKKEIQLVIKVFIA
# Target sequence (Q00987 whole entry, looked up): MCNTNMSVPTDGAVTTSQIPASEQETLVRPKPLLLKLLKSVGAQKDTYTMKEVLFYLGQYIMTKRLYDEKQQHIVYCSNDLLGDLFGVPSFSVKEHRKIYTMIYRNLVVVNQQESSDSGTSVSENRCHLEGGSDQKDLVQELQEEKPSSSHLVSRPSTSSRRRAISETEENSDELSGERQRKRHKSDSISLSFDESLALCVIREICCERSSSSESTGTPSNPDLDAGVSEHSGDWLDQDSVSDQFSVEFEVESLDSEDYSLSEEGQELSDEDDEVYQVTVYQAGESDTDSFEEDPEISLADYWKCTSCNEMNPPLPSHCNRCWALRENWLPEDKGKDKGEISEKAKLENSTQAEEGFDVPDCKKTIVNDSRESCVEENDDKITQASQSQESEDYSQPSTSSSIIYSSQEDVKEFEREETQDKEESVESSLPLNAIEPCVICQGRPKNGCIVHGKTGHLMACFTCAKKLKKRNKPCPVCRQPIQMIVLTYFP
# Peg3 promoter = Peg3 promoter activity inhibition; HeLa PEG-Prom luciferase reporter, luminescence, overnight; inhibition, % at 20 µM; actives 1.7% (n = 360,000);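 active = inhibition of at least 50% at 20 µM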
# CF NFkB block = inhibitors of cystic fibrosis induced NF-kB; KKLEB NF-kB-GFP reporter, PAF-induced, GFP fluorescence overnight; inhibition, % at 5 µM; actives 0.86% (n = 360,000);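 active = at least 50% inhibition at 5 µM, scaled per plate between neutral and stimulator controls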;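 note: PAF is a Pseudomonas aeruginosa culture filtrate used as stimulus; plate controls were PAF-stimulated DMSO wells for no effect and unstimulated DMSO wells for full effect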
# Mdm2-MdmX conf = human Mdm2/MdmX binding inhibition, confirmed | actives 55% (n = 10,000) | shares compounds with Mdm2-MdmX inh | inhibition, % at 8 µM | luminescent assay; in the data active = inhibition above about 40%
# FLuc counter = full-length luciferase inhibition in Mdm2/MdmX counter-screen | inhibition, % at 8 µM | actives 77% (n = 6,200) | SaOS-2 full-length luciferase counterscreen, luminescence | shares compounds with Mdm2-MdmX inh;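 active = mean inhibition at 8 µM reaching about 37%, which flags the compound as non-specific, limit read from the data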;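 note: p53-null SaOS-2 cells with luciferase driven by a doxycycline-inducible promoter; compound on cells about two nights before reading with doxycycline added after day one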
# Numbers without * were called inactive; x = no result shown.
SMILES,HSP90 refold inh,LGR2 inh,KKLEB tox,Mdm2-MdmX inh,Peg3 promoter,CF NFkB block,Mdm2-MdmX conf,FLuc counter
C[C@@H]1CN([C@@H](C)CO)C(=O)c2c(c3ccccc3n2C)-c2ccccc2CO[C@H]1CN(C)Cc1ccccc1C(F)(F)F,x,10.1,x,x,x,x,x,x
CCCNC(=O)[C@@H]1[C@@H](CO)[C@@H]2Cn3c(ccc(-c4ccccc4F)c3=O)[C@@H]2N1C(=O)CC,x,-1.4,x,x,x,x,x,x
Cc1cc(C)cc(NC(=O)/C(C#N)=C/c2cn(CC(=O)NCc3ccco3)c3ccccc23)c1,1.2,4.8,-71.8*,94.5*,74.5*,69.8*,28.3,x
Cc1cccc(CS(=O)(=O)c2ncc(Cl)c(C(=O)NCc3ccc4c(c3)OCO4)n2)c1,0.8,4.5,-22.1,59.7*,103.5*,88.8*,63.5*,16.3
CC(=O)/C(C#N)=C1\NC(=O)C(Cc2ccccc2Cl)S1 (stereo not drawn),-2.1,x,7.6,87.0*,10.1,3.2,90.5*,30.1
CN1CCN(C(=O)C[C@@H]2CC[C@H]3[C@H](COc4ccc(NC(=O)C5CC5)cc4C(=O)N3C)O2)CC1,x,3.6,x,x,x,x,x,x
COc1ccc(N/C(N)=N/c2nc(CSc3nnc(C)s3)cc(=O)[nH]2)cc1,0.3,23.8,-28.9,52.1*,13.6,9.1,65.0*,65.4*
Cc1cc(SCC(=O)Nc2ccc3[nH]c(=O)[nH]c3c2)nc2ccccc12,x,-3.0,2.6,87.5*,18.6,-30.4,-7.4,x
O=C(Cc1cccnc1)N[C@@H]1CC[C@@H](CCNS(=O)(=O)c2ccccc2Cl)O[C@@H]1CO,x,2.7,x,x,x,x,x,x
O=C(Nc1ccc(F)cc1F)Nc1csc2ccccc12,4.7,-34.9,10.2,14.0,-127.6,9.4,x,x
Cc1cccc(C(=O)NN2S(=O)(=O)c3ccccc3S2(=O)=O)c1,1.5,-9.4,-7.3,5.7,1.7,-4.1,x,x
C[C@@H]1CN([C@@H](C)CO)C(=O)c2cc(N(C)C)ccc2O[C@@H](C)CCCCO[C@@H]1CN(C)Cc1ccncc1,x,-15.8,x,x,x,x,x,x
Cc1ccc(C(=O)c2cc([N+](=O)[O-])ccc2N2CCCCC2)cc1C,-5.6,-9.7,-25.6,63.9*,31.3,32.9,57.8*,60.4*
Oc1ccccc1-c1nc(NCc2ccccc2)c2ccccc2n1,1.2,-8.3,-21.3,56.0*,23.6,3.0,32.9,x
COc1ccc(NC(=O)Nc2ccc3c(c2)[C@@H]2C[C@@H](CC(=O)NC4CCCC4)O[C@@H](CO)[C@@H]2O3)cc1,x,17.5,x,x,x,x,x,x
O=C(C[C@@H]1CC[C@@H](NS(=O)(=O)c2ccc(F)cc2)[C@@H](CO)O1)NCCN1CCCCC1,x,5.2,x,x,x,x,x,x
COc1ccc(NC(=O)N(C)C[C@@H]2Oc3ncc(-c4ccc(F)cc4)cc3C(=O)N([C@H](C)CO)C[C@@H]2C)cc1,x,17.8,x,x,x,x,x,x
O=C(Nc1ccccc1)c1cccc(NC(=O)c2ccco2)c1,x,-1.9,-16.0,9.6,-8.0,9.2,x,x
CCC(=O)Oc1ccc2ccccc2c1CNC(=O)c1ccccc1,-0.9,-8.2,0.1,55.4*,-11.4,-6.5,19.1,x
N/C(=N\OC(=O)C12CC3CC(CC(C3)C1)C2)c1ccccc1,3.1,-0.2,0.8,54.4*,-40.7,-2.5,9.1,x
COc1ccc(CNC(=O)C[C@H]2C[C@H](C(=O)N3CCOCC3)[C@@]3(CCC4CCCC4)c4[nH]c5cc(-c6ccco6)ccc5c4CCN3C2=O)cc1OC,x,-14.7,-3.6,53.1*,17.4,29.6,5.2,x
C[C@H]1CN([C@@H](C)CO)C(=O)c2cc(-c3cccc(F)c3)cnc2O[C@@H]1CN(C)C(=O)C1CCCCC1,x,-1.7,x,x,x,x,x,x
C[C@H](CO)N1C[C@H](C)[C@H](CN(C)C(=O)C2CC2)Oc2ncc(-c3ccccc3F)cc2C1=O,x,5.4,x,x,x,x,x,x
CSc1nc2ccccc2cc1/C=C(\C#N)c1cccc(Cl)c1,0.1,x,-6.7,57.1*,30.5,32.9,56.0*,57.8*
C=CCn1c(=NC(=O)c2sc3ccccc3c2Cl)sc2cc(S(N)(=O)=O)ccc21,-1.5,x,-44.0,68.2*,26.4,42.1,35.0,x
SMILES,HSP90 refold inh,LGR2 inh,KKLEB tox,Mdm2-MdmX inh,Peg3 promoter,CF NFkB block,Mdm2-MdmX conf,FLuc counter
Cc1ccc(-n2cccc2C(=S)N=P(N(C)C)(N(C)C)N(C)C)cc1,0.4,16.2,-39.9,72.1*,26.7,23.0,50.3*,51.5*
CN(C)CC(CCC(CN(C)C)C(O)(c1ccccc1)c1ccccc1)C(O)(c1ccccc1)c1ccccc1 (stereo not drawn),5.2,19.1,x,100.3*,x,x,99.2*,51.8*
CCOc1cc(/C=N/N=C(\N)c2nonc2N)cc(Br)c1OCc1cccc2ccccc12,6.2,x,-3.8,69.1*,19.8,7.3,59.4*,33.4
CCCCN(C)S(=O)(=O)c1ccc(C(=O)N(CCN(C)C)c2nc3ccc(C)cc3s2)cc1,-0.2,x,-14.0,-5.8,-62.4,17.6,x,x
COc1ccc(-c2csc(N(CCCN(C)C)C(=O)c3ccccc3Cl)n2)cc1,1.9,13.4,-6.8,71.4*,11.8,15.9,49.0*,84.2*
COC(=O)c1c(NC(=O)c2ccc(OC(C)C)cc2)sc2c1CC(C)(C)NC2(C)C,13.9,7.5,-13.7,93.7*,98.5*,22.4,76.5*,23.6
Cc1noc(C)c1S(=O)(=O)Nc1ccc2c(c1)C(=O)N([C@@H](C)CO)C[C@@H](C)[C@@H](CN(C)C(=O)CCC(F)(F)F)OCCCC[C@@H](C)O2,x,10.7,x,x,x,x,x,x
CS(=O)(=O)Nc1ccc2c(c1)[C@H]1C[C@@H](CC(=O)NCc3ccccc3F)O[C@H](CO)[C@H]1O2,x,11.5,x,x,x,x,x,x
CC(=O)NCc1ccc(S(=O)(=O)N2CCN(S(=O)(=O)c3ccc4ccccc4c3)CC2)cc1,x,-6.1,3.6,62.5*,10.6,-20.6,34.0,x
O=C(Nc1ccc([N+](=O)[O-])cc1)c1nc[nH]c1C(=O)NC1CCCCC1,-1.3,-22.0,-51.1*,66.6*,48.7,35.3,19.4,x
COc1ccc(-n2c(C)c(C(C)=O)c3cc(OC(C)=O)ccc32)cc1,-6.5,24.7,-10.9,81.9*,15.7,83.3*,86.2*,6.4
C[C@@H]1CN([C@@H](C)CO)C(=O)c2cc(NC(=O)CCC(F)(F)F)ccc2O[C@@H](C)CCCCO[C@H]1CN(C)S(=O)(=O)c1ccc(F)cc1,x,-6.1,x,x,x,x,x,x
COc1cccc(-c2cnc3c(c2)C(=O)N([C@@H](C)CO)C[C@H](C)[C@H](CN(C)C(=O)CN(C)C)O3)c1,x,20.5,x,x,x,x,x,x
COc1ccc(-c2cc(C(=O)O)c3ccccc3n2)c(OC)c1,-1.8,-1.4,7.3,-3.8,8.3,-7.4,x,x
Cc1ccc(C(=O)N/C(=C\c2ccc(-c3cc(Cl)ccc3Cl)o2)C(=O)NCc2cccnc2)cc1,-2.6,x,-9.2,13.7,16.4,5.5,x,x
COc1ccc(NC(=O)CSc2ncnc3c2sc2ccccc23)c(OC)c1,-0.8,-10.9,-55.4*,88.3*,44.8,53.1*,16.2,x
Cc1ccccc1C(=O)O/N=C(\N)c1ccc([N+](=O)[O-])cc1,-3.2,-34.1,6.6,35.3,-259.3,-0.3,x,x
